In PubChem BioAssay (NCI):
This is part of a sample that, as a whole, favours compounds with a hit. Of some 79,000 tested, about 15% had one in any assay. Values without a mark were called inactive. Active and inactive are the calls of the source. No stated cut-off is given here; in the data, active means growth inhibition above about 70%; inactive means the rest.

Key:
[1] = NCI Yeast Anticancer Drug Screen. Data for the rad50 strain (AID 155);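 further: 0% = growth of vehicle-only cultures of the same strain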; conditions: S. cerevisiae rad50 strain growth inhibition; at 50.0 µM; hits give high values
How it was run: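 Yeast carrying a defined DNA repair defect were exposed to test compounds, and growth was compared with vehicle-treated controls to give percent inhibition.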

[2] = NCI Yeast Anticancer Drug Screen. Data for the mec2-1 strain (AID 157); conditions: S. cerevisiae mec2-1 strain, at 50.0 µM, hits give high values
How it was run: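 Mutant yeast (mec2-1) grown with compound; growth inhibition relative to vehicle control reported.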

[3] = NCI Yeast Anticancer Drug Screen. Data for the sgs1 mgt1 strain (AID 161);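 further: 0% = growth of cultures given vehicle only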; conditions: S. cerevisiae sgs1 mgt1 strain, at 50.0 µM, hits give high values
How it was run: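 Percent growth inhibition was derived by comparing compound-exposed mutant yeast with vehicle-exposed cultures. The strain carries alterations in DNA damage repair.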

[4] = NCI Yeast Anticancer Drug Screen. Data for the cln2 rad14 strain (AID 165);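 further: 0% = growth equal to vehicle treated cultures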; conditions: S. cerevisiae cln2 rad14 strain, at 50.0 µM, hits give high values
How it was run: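 Readout is yeast growth inhibition versus vehicle-treated controls, using a strain with cln2 and rad14 alterations exposed to compound.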

[5] = NCI Yeast Anticancer Drug Screen. Data for the bub3 strain (AID 167); conditions: S. cerevisiae bub3 mutant strain, at 50.0 µM, hits give high values
How it was run: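 Compounds were applied to a genetically altered yeast strain carrying a cell-cycle control defect. Growth inhibition was scored against vehicle-treated controls.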

[6] = NCI Yeast Anticancer Drug Screen. Data for the mlh1 rad18 strain (AID 175); conditions: S. cerevisiae mlh1 rad18 strain growth inhibition; at 50.0 µM; hits give high values
How it was run: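 Genetically defined yeast (DNA repair-deficient) exposed to compounds; growth inhibition determined relative to vehicle.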

SMILES | growth inhibition [1] | growth inhibition [2] | growth inhibition [3] | growth inhibition [4] | growth inhibition [5] | growth inhibition [6]
Nc1nc(C2CCCCC2)cs1 | 54.2% | 29.8% | 31.1% | 16.1% | 14.9% | 20.4%
C#CC(OC(=O)c1cc([N+](=O)[O-])cc([N+](=O)[O-])c1)C1OC(C)(C)OC1C1COC(C)(C)O1 (stereo unspecified) | 27% | 26.4% | 57.1% | -1% | 7.25% | 58.5%
CCN1CCC(O)(C(C(=O)O)c2ccccc2)CC1 (stereo unspecified) | 3.45% | -27% | -35% | -28.8% | -38.7% | 2.4%
CC(C)(C)OC(=O)Cc1ccc([N+](=O)[O-])cc1 | 2% | -19.6% | -10.7% | -5.85% | -3.05% | -17.7%
NC(=O)N/N=C1\CCCCC12CCCCC2 | 4.3% | 6.25% | -4.9% | -16.1% | 2.2% | -11.4%
CSc1ccc2c(cc1=O)[C@@H](NC(=O)c1ccc([N+](=O)[O-])cc1)CCc1cc(O)c(O)c(O)c1-2 | 37.3% | 33.5% | 39.2% | 23.1% | 43.8% | 50%
O=C(N/N=C\c1ccccc1)Nc1cccc2ccccc12 | -27.4% | 16.4% | 20.3% | -25.9% | 27.9% | -9.75%
CN(C)c1ccc(C2SCC(=O)N2NS(=O)(=O)c2cccc(C(=O)O)c2)cc1 (stereo unspecified) | 5.05% | -21.2% | -10.8% | 4.75% | -24.6% | -2.2%
C[Si](C)(COC(N)=O)Cc1ccccc1 | -28.1% | -12.6% | -15.5% | -1.2% | -10.6% | -32%
CN(C)c1nc2[nH]ncc2c(=O)[nH]1 | 11.6% | 1.25% | 5.7% | -10.1% | 0.5% | 0.8%
O=C1S/C(=C2\C(=O)N(CN3CCCCC3)c3ccccc32)C(=O)N1CN1CCCCC1 | 26.6% | -13.1% | -3.85% | 4.65% | -1.1% | 31.1%
Oc1ccc2cccc(O)c2c1 | -17.6% | -33.6% | 37.5% | 19.9% | 12% | 3.9%
CC(=O)OC1C(COC(N)=O)OC(n2c(-c3ccc(C)cc3)cc(-c3ccccc3)c(C#N)c2=O)C(OC(C)=O)C1OC(C)=O (stereo unspecified) | -18.4% | 7.25% | 4.75% | 22.4% | 26.9% | 11.3%
COc1ccc(C2OCC(C)O2)cc1OC (stereo unspecified) | -13.4% | 16.1% | -8.2% | -31.4% | -31.4% | -7.3%
CCCC(CCc1ccccc1)C(N)=O (stereo unspecified) | 1.4% | -5.7% | 9.15% | -7.35% | 10.8% | -1.9%
COc1ccc(-c2cc(=O)c3cccc(CC(=O)O)c3o2)cc1OC | 99.2% (active) | 99.2% (active) | 97.5% (active) | 98.8% (active) | 99.3% (active) | 99.2% (active)
NC(=O)NC(=O)OCC(F)(F)C(F)(F)C(F)(F)C(F)(F)C(F)(F)C(F)(F)C(F)(F)F | 45.8% | 9.9% | 31.4% | 15.6% | -0.45% | 6.85%
Oc1c(Cl)cc(N=Cc2ccc(N(CCCCl)CCCCl)cc2)cc1Cl | 92.6% (active) | 14.7% | 94.8% (active) | 92% (active) | -13.6% | 80% (active)

SMILES | growth inhibition [1] | growth inhibition [2] | growth inhibition [3] | growth inhibition [4] | growth inhibition [5] | growth inhibition [6]
CC(C)=CCc1c(C)cc2cc3c(c(O)c2c1O)C(O)=CC(=O)C3(CC=C(C)C)C/C=C(\C)CO (stereo unspecified) | 54.6% | 37% | 52.5% | 47.2% | 48.9% | 46.1%
Cc1c(O)c2c(c(O)c1Cc1ccc(C#N)cc1)C(=O)c1ccccc1C2=O | -4.5% | 31.4% | 17.9% | -4.25% | -1.95% | -0.9%
CCN(CC)c1ncnc2c1cnn2C | -14.8% | -14.4% | 8.75% | 11% | -15.9% | -28%
CC(C)C(=O)Nc1ccccc1-c1ccccc1 | 14.3% | -1.45% | -9.35% | -1.4% | 0.05% | 8.8%
CC1CN(Cc2ccccc2)CCC1N1CCCC1 (stereo unspecified) | 24.8% | 11.8% | 27.6% | 29.4% | 23.2% | 21.4%
O=C(Nc1c(Oc2ccc(Cl)c(Cl)c2)ccc(Cl)c1S(=O)(=O)O)Nc1c(Oc2ccc(Cl)c(Cl)c2)ccc(Cl)c1S(=O)(=O)O | 22.2% | -3.25% | 13.9% | 11.7% | 22.1% | 22.2%
Cc1ccc(S(=O)(=O)NC(=O)C#CCOC2CCCCO2)cc1 (stereo unspecified) | 8.7% | -0.85% | -3.3% | 14.3% | 22.6% | 18.2%
Cc1ccc(NC(=NCCCN(C)C)C(c2ccccc2)c2ccccc2)cc1 | -2.7% | -0.25% | -5.4% | 0.4% | 11.4% | 13.4%
COc1cc(Cl)c(CC(=O)c2c[nH]c3ccccc23)cc1OC | 10.6% | -27.1% | -17.8% | -31.7% | -29.2% | 20.6%
COc1ccc(C(C)(C)c2ccccc2)cc1 | -20.1% | -45.1% | -13.4% | -19.9% | -24.6% | -18.6%
CC(C)CCC(C)C1CCC2C3CC/C(=N/Nc4ccc([N+](=O)[O-])cc4[N+](=O)[O-])C(C)(CCC(=O)O)C3CCC12C (stereo unspecified) | -45.8% | -12.2% | -24.9% | -24.2% | -0.1% | -3.4%
O=C(CNc1c(Cl)cccc1Cl)NC1C=Cc2ccc(S(=O)(=O)Nc3c(Cl)cccc3Cl)cc2C1=O (stereo unspecified) | 36.2% | 12.9% | 49% | 5.35% | 19% | 22%
O=C1CNC(=O)N1c1ccccc1 | 7.35% | 5.75% | 4.4% | -9.2% | 5.65% | 3.8%
C[C@]12CCC3c4ccc(OC(=O)c5ccccc5)cc4CC[C@H]3C1CC[C@@H]2OC(=O)C12OC1CCC2=O (stereo partly specified) | -5.4% | -35.5% | -7.55% | 1.75% | -27.9% | -9.85%
O=C1C2=C(Nc3ccccc3N2)OC1c1ccc2c(c1)OCO2 (stereo unspecified) | 4.15% | -9.95% | -20.1% | -7.9% | -29.4% | -0.1%
NC(CCCOS(=O)(=O)O)Cc1ccc2ccccc2c1 (stereo unspecified) | -10.6% | 9.35% | 16.6% | 10.2% | 3.55% | 8.9%
O=[N+]([O-])c1cc(Cl)c(Cl)c(Cl)c1Cl | 17.1% | 3.4% | -1% | 14.8% | 7.3% | 31.4%
Cc1ccc(S(=O)(=O)N2CCC(N)=N2)cc1 | 4.8% | -6.7% | -3.75% | -18.4% | 0.45% | -4.85%
